RecA intein inh – inhibitors of M. tuberculosis RecA intein splicing; P9WHJ3; cell-free RecA intein splicing, fluorescence; inhibition, % (test concentration not listed); 290,000 tested, 0.75% active; AID 2221; in the data active means inhibition above about 30%; inconclusive means no clear call, values can overlap the other calls;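 further: 0% = vehicle wells and 100% = reference inhibitor control wells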
GDH-TPI counter – inhibits GDH-TPI coupling enzymes, artifact for Mtb FBA screen | inhibition, % at 4.8 µM | GDH-TPI coupled enzyme counterscreen, NADH absorbance | 360,000 tested, 1.2% active; in the data active means inhibition above about 30%;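 further: 0% = DMSO wells and 100% = wells lacking the enzyme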
Rv3671c inh – inhibitors of M. tuberculosis serine protease Rv3671c. 320,000 tested, 0.048% active. AID 2606. inhibition, % at 5.96 µM; in the data active means inhibition above about 38%;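 further: extracellular domain of Rv3671c used as enzyme; 0% = enzyme with DMSO and 100% = no enzyme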
Mtb FBA inh – inhibits M. tuberculosis FBA enzyme | inhibition, % at 1 µM | AID 588726 | purified M. tuberculosis FBA, fluorescence read-out | P9WQA3 | 360,000 tested, 2.3% active; in the data active means inhibition above about 27%;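 further: 0% = vehicle and 100% = reference inhibitor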
Target sequence (P9WQA3 whole entry, looked up): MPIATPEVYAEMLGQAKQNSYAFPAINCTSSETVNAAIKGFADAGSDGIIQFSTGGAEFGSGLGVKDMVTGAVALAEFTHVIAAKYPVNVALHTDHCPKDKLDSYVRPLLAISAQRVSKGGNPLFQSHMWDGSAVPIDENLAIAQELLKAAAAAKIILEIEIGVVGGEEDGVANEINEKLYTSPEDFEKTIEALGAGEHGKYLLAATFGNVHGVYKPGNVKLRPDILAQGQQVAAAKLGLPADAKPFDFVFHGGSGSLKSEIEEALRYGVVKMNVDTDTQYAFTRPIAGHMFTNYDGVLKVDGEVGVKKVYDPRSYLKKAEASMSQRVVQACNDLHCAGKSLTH
Mtb betalactam – beta-lactam sensitization of Mtb H37Rv. M. tuberculosis H37Rv growth with meropenem, percent inhibition. AID 434955. inhibition, % at 25 µM. 330,000 tested, 0.27% active; call rule not given here;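 further: growth measured after seven days incubation then overnight dye step; 0% = bacteria only wells and 100% = bacteria with antibiotic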
UGM FP inh – blocks M. tuberculosis UGM enzyme | purified UGM, fluorescence polarization probe displacement | P9WIQ1 | inhibition, % at 10 µM | 320,000 tested, 0.06% active; in the data active means inhibition above about 10%, passing the limit was not always enough; inconclusive means no clear call, values can overlap the other calls
An asterisk follows results filed as active. An excerpt weighted towards active compounds, which were near 4% of everything screened.

`CCOC(=O)c1nn(-c2ccc(C)cc2)c(=O)c2c(N)scc12` gave RecA intein inh 34.8*, GDH-TPI counter -3.1, Rv3671c inh -21.3, Mtb FBA inh -1.7, Mtb betalactam -0.8 and UGM FP inh 2.5.
O=C(OC1CCOC1=O)c1cc(S(=O)(=O)N2CCOCC2)c(Cl)cc1Cl (stereo unspecified) was read as GDH-TPI counter -6.2, Rv3671c inh 11.3, Mtb FBA inh 0.0, Mtb betalactam -11.5 and UGM FP inh -1.6.
`COc1ccc2nc(-c3ccccc3)nc(SC)c2c1` gave GDH-TPI counter 14.6 and Mtb FBA inh 5.7.
`C(=NN=Cc1c[nH]c2ccccc12)c1c[nH]c2ccccc12` gave GDH-TPI counter 40.7* and Mtb FBA inh -2.9.
Screening CCOC(=O)C1(C#N)Cc2ccccc2C1 returned GDH-TPI counter -9.1 and Mtb FBA inh 1.2.
CCOC(=O)C(C(=O)OCC)C1N=C(N)N=C2Oc3ccccc3N21 (stereo unspecified) was read as RecA intein inh 12.4, GDH-TPI counter 49.4*, Rv3671c inh 2.4, Mtb FBA inh 5.5, Mtb betalactam 90.4 and UGM FP inh 0.7.
`O=C(c1c[nH]c(C(=O)C(Cl)(Cl)Cl)c1)c1ccccc1F` gave RecA intein inh 59.9*, GDH-TPI counter 4.8, Rv3671c inh 0.8, Mtb FBA inh 0.3, Mtb betalactam 6.2 and UGM FP inh 1.6.
For COc1c(/C=N/Nc2ccc(C(=O)O)cc2)c(CCN(C)C(C)=O)cc2c1OCO2 the results were RecA intein inh -2.7, GDH-TPI counter 36.7*, Rv3671c inh 7.6, Mtb FBA inh -1.8, Mtb betalactam 3.4 and UGM FP inh 0.4.
For COc1ccc(OC)c(Cc2nnc(CCC(=O)NC3CCCCC3)o2)c1 the results were RecA intein inh -3.7, GDH-TPI counter 14.2, Rv3671c inh 2.8, Mtb FBA inh -0.5, Mtb betalactam -8.9 and UGM FP inh 3.8.
`O=C(NCc1ccccc1)c1onc(CS(=O)(=O)c2ccc(Cl)cc2)c1C(=O)NCc1ccccc1` gave RecA intein inh 0.9, GDH-TPI counter 5.7, Rv3671c inh -4.0, Mtb FBA inh -1.6, Mtb betalactam -5.5 and UGM FP inh 0.0.
`COc1ccc(-c2ccnc3nc(Sc4ncc(C(F)(F)F)cc4Cl)nn23)cc1` gave RecA intein inh 3.2, GDH-TPI counter 13.7, Rv3671c inh -18.2, Mtb FBA inh active, Mtb betalactam -11.0 and UGM FP inh 1.4.
`Cc1cn2c(N)c(/C=C3\C=Nc4ccccc43)c(=O)nc2s1` gave GDH-TPI counter -0.5, Rv3671c inh -28.5, Mtb FBA inh -10.7, Mtb betalactam -8.1 and UGM FP inh 5.7.
Screening CSc1ccc(CN2CCC2(C)C(=O)Nc2cccc(NS(C)(=O)=O)c2)cc1 (stereo unspecified) returned GDH-TPI counter 9.3 and Mtb FBA inh -1.7.
CCC(NC(=O)OCc1ccccc1)C(=O)Oc1ccc2ccc(=O)oc2c1 (stereo unspecified) was read as RecA intein inh -39.0, GDH-TPI counter 20.2, Rv3671c inh 3.3, Mtb FBA inh active, Mtb betalactam 33.6 and UGM FP inh -2.3.
CCOC(=O)c1ccc(-c2ccc(/C=C(\C#N)C(=O)NCC3CCCO3)o2)cc1 (stereo unspecified) was read as RecA intein inh -62.0, GDH-TPI counter 33.9*, Rv3671c inh -1.7, Mtb FBA inh -1.4, Mtb betalactam 1.6 and UGM FP inh 1.7.
For CCCNc1nc2nc3ccccn3c(=O)c2cc1C(=O)NCCN1CCOCC1 the results were RecA intein inh inactive, GDH-TPI counter 4.2, Rv3671c inh -4.0, Mtb FBA inh 155.2*, Mtb betalactam 5.6 and UGM FP inh 0.1.
Screening COc1ccc(NC(=O)CSc2nnc(-c3cccs3)n2N)cc1S(N)(=O)=O returned GDH-TPI counter 7.8, Rv3671c inh 0.8, Mtb FBA inh 0.9, Mtb betalactam -3.2 and UGM FP inh -0.2.
Screening CCc1cc(=O)oc2c3c(cc(OCC(=O)NCc4ccco4)c12)OC(C)(C)CC3 returned RecA intein inh 7.1, GDH-TPI counter 22.6, Rv3671c inh -6.7, Mtb FBA inh 154.4*, Mtb betalactam -8.7 and UGM FP inh 0.3.
